These results are taken from PubChem BioAssay (NCI).

Among the test systems are SR leukemia; RPMI-8226 leukemia; OVCAR-8 ovarian; OVCAR-5 ovarian; OVCAR-4 ovarian; SK-OV-3 ovarian; IGROV1 ovarian; OVCAR-3 ovarian; HS 578T breast; NCI/ADR-RES ovarian; T-47D breast; BT-549 breast; MDA-MB-435 melanoma; SW-620 colon; MCF7 breast; HCT-116 colon; HCC-2998 colon; KM12 colon.
Common to all, as to assay: NCI-60 one-dose screen, 48 h (100 = growth as untreated, 0 = no growth, -100 = all killed)
Settings in all cases: 10 µM unless noted

The panel holds about 83,000 compounds, 20% with a hit somewhere; the sample as a whole holds those more often.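 Values shown are percent growth following 48 h exposure of cells in 96-well plates to a single concentration of compound; below 10 was considered active.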 A number with no mark means an inactive call. Activity calls are given as the source filed them.

`N#Cc1cccc(CN2CCc3ncn(Cc4ccc(Cl)cc4)c(=O)c3C2)c1`: the growth in the assay on SR leukemia is 36.2%; with RPMI-8226 leukemia it was 22.4%; with OVCAR-8 ovarian, 24.3%; in the assay on OVCAR-5 ovarian, 23.8%; with OVCAR-4 ovarian it was 16.5%; in the assay on SK-OV-3 ovarian, 22.8%. Also, the growth with IGROV1 ovarian was 44.1%; in the assay on OVCAR-3 ovarian, 21.7%; with HS 578T breast it was 35.9%; in the assay with NCI/ADR-RES ovarian, 14.7%; with T-47D breast, 30.7%; in the assay on BT-549 breast it was 29.7%. Besides, the growth with MDA-MB-435 melanoma is 18.4%; in the assay with SW-620 colon, 33.2%; in the assay on MCF7 breast it was 15.5%; in the assay on HCT-116 colon, 19.5%; with HCC-2998 colon, 13.9%; in the assay on KM12 colon, 29.7%.
For `C#Cc1nc(/C=C/C(=O)c2nccn2C)cs1`, the growth was -40.8% (active) with SR leukemia; -39.9% (active) in the assay with RPMI-8226 leukemia; 27.1% with OVCAR-8 ovarian; -87.4% (active) with OVCAR-5 ovarian; 33.7% in the assay with OVCAR-4 ovarian; -59.7% (active) in the assay on SK-OV-3 ovarian. For the same compound, the growth was -59.1% (active) in the assay on IGROV1 ovarian; -64.4% (active) in the assay on OVCAR-3 ovarian; -6.46% (active) in the assay on HS 578T breast; -26.1% (active) in the assay on NCI/ADR-RES ovarian; -23.4% (active) in the assay with T-47D breast; -59.1% (active) with BT-549 breast. Further, the growth in the assay on MDA-MB-435 melanoma was 1.27% (active); in the assay on SW-620 colon, -24.9% (active); in the assay on MCF7 breast it was -30% (active); in the assay with HCT-116 colon, -48.8% (active); in the assay with HCC-2998 colon it was -83.1% (active); in the assay with KM12 colon it was -43.5% (active).
As to `Cn1ccnc1C(=O)/C=C/c1ccc(NC(=O)c2c(F)c(F)c(F)c(F)c2F)cc1`, the growth with SR leukemia was 70.2%; in the assay on RPMI-8226 leukemia it was 80.6%; in the assay on OVCAR-8 ovarian, 102%; in the assay on OVCAR-5 ovarian, 111%; in the assay on OVCAR-4 ovarian, 106%; in the assay on SK-OV-3 ovarian, 129%. Also, the growth with IGROV1 ovarian was 98.9%; in the assay with OVCAR-3 ovarian, 107%; in the assay with HS 578T breast, 112%; in the assay on NCI/ADR-RES ovarian it was 108%; with T-47D breast it was 103%; in the assay on BT-549 breast, 98.2%. Besides, the growth in the assay on MDA-MB-435 melanoma is 107%; in the assay with SW-620 colon it was 105%; in the assay on MCF7 breast, 70.8%; in the assay on HCT-116 colon, 101%; in the assay with HCC-2998 colon, 125%; in the assay with KM12 colon, 105%.
As to `C#Cc1nc(C(=O)NCCC(=O)Nc2ccc(NC(=O)c3ccc(/C=C/C(=O)c4nccn4C)cc3)cc2)cs1`, the growth with SR leukemia is 0.901% (active); with RPMI-8226 leukemia, -33% (active); in the assay with OVCAR-8 ovarian, 22.3%; in the assay with OVCAR-5 ovarian it was 50.9%; with OVCAR-4 ovarian, 61.8%; in the assay with SK-OV-3 ovarian, 86.3%. The growth was -25.5% (active) in the assay on IGROV1 ovarian; -11.5% (active) in the assay with OVCAR-3 ovarian; 86.7% in the assay on HS 578T breast; 49.2% in the assay on NCI/ADR-RES ovarian; 49.3% in the assay on T-47D breast; 54.3% with BT-549 breast. Also, the growth in the assay on MDA-MB-435 melanoma is 27%; with SW-620 colon, 15.7%; with MCF7 breast, 8.54% (active); with HCT-116 colon, -33.1% (active); in the assay on HCC-2998 colon, 93.5%; in the assay with KM12 colon, 9.96% (active).
Take `CC1(C)CC[C@]2(C(=O)N3CCOCC3)CC[C@]3(C)C(=CC[C@@H]4[C@@]5(C)C/C(=C/c6ccco6)C(=O)C(C)(C)[C@@H]5CC[C@]43C)[C@@H]2C1`: the growth was 44.6% with SR leukemia; 55.6% in the assay with RPMI-8226 leukemia; 91.3% with OVCAR-8 ovarian; 96.8% with OVCAR-5 ovarian; 60.9% with OVCAR-4 ovarian; 109% in the assay on SK-OV-3 ovarian. The growth was 86.7% in the assay on IGROV1 ovarian; 86.9% in the assay on OVCAR-3 ovarian; 83.5% with HS 578T breast; 96.6% in the assay with NCI/ADR-RES ovarian; 75.7% with T-47D breast; 97.4% in the assay on BT-549 breast. Further, the growth with MDA-MB-435 melanoma was 88.7%; in the assay on SW-620 colon, 74.1%; in the assay on MCF7 breast, 64%; in the assay on HCT-116 colon, 62.1%; in the assay with HCC-2998 colon it was 103%; in the assay with KM12 colon, 95.7%.
`COc1cc(/C=C2\C(=O)Nc3ccccc32)ccc1OCc1ccc(Cl)cc1`: the growth is 93.8% with SR leukemia; 97.5% in the assay on RPMI-8226 leukemia; 102% with OVCAR-8 ovarian; 101% with OVCAR-5 ovarian; 99.1% in the assay with OVCAR-4 ovarian; 111% with SK-OV-3 ovarian. Besides, the growth with IGROV1 ovarian is 102%; in the assay with OVCAR-3 ovarian it was 106%; with HS 578T breast it was 105%; in the assay with NCI/ADR-RES ovarian, 100%; with T-47D breast it was 107%; in the assay on BT-549 breast it was 109%. The growth in the assay with MDA-MB-435 melanoma is 106%; in the assay on SW-620 colon, 96.6%; with MCF7 breast it was 69.5%; in the assay with HCT-116 colon, 86.9%; with HCC-2998 colon, 123%; in the assay on KM12 colon, 99.6%.
For the compound `COc1cc2nc(Cl)nc(Nc3cccc(C4=Nc5c(N)nc(N)nc5NC(c5ccc(Cl)cc5)C4)c3)c2cc1OC` (centres undefined), the growth in the assay with SR leukemia is -8.05% (active); with RPMI-8226 leukemia, -18.9% (active); with OVCAR-8 ovarian it was 29.1%; in the assay on OVCAR-5 ovarian, 114%; with OVCAR-4 ovarian it was 101%; with SK-OV-3 ovarian it was 124%. The growth with IGROV1 ovarian is 87.9%; in the assay with OVCAR-3 ovarian, 62.6%; with HS 578T breast, 88.6%; with NCI/ADR-RES ovarian, 80.1%; in the assay with T-47D breast it was 81.7%; in the assay with BT-549 breast, 85.2%. Moreover, the growth in the assay with MDA-MB-435 melanoma is 6.34% (active); with SW-620 colon it was 11.2%; in the assay on MCF7 breast, 13%; in the assay with HCT-116 colon, -44.8% (active); in the assay with HCC-2998 colon, 4.35% (active); with KM12 colon it was 14.1%.
As for `NS(=O)(=O)c1ccc(Nc2nc(Nc3ccccc3)nc3nnc(SCC(=O)NC4CCCCC4)n23)cc1`, the growth with SR leukemia was 97.7%; with RPMI-8226 leukemia, 105%; with OVCAR-8 ovarian, 99.8%; in the assay with OVCAR-5 ovarian it was 105%; in the assay with OVCAR-4 ovarian, 108%; in the assay on SK-OV-3 ovarian it was 105%. The growth was 95.5% in the assay on IGROV1 ovarian; 119% in the assay on OVCAR-3 ovarian; 102% in the assay on HS 578T breast; 112% in the assay on NCI/ADR-RES ovarian; 104% with T-47D breast; 104% in the assay on BT-549 breast. The growth is 110% with MDA-MB-435 melanoma; 106% in the assay with SW-620 colon; 100% in the assay on MCF7 breast; 99.8% in the assay with HCT-116 colon; 109% in the assay on HCC-2998 colon; 102% with KM12 colon.
